This is a sample that favours compounds with a hit; in the whole collection about 2.4% have one here.
ALOX15 inhib – qHTS Assay for Inhibitors of 15-hLO (15-human lipoxygenase); purified 15hLO-1, xylenol orange hydroperoxide absorbance; actives 1.4% (n = 74,000); Potency, µM (doses to about 57.1 µM), for inactives: top-dose activity change, negative = inhibition, hits mostly inhibitors; Polyunsaturated fatty acid lipoxygenase ALOX15 (Homo sapiens), P16050; also: potency is read from the fitted curve at half-maximal effect; % is scaled to controls: 0 for no effect and ±100 for the full control effect; nearly all actives have a fitted effect of over 55% in size
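Compounds were preincubated 15 min at room temperature with 40 nM purified human enzyme (25 mM Hepes pH 7.5, 0.01% Triton X-100); 50 uM arachidonic acid reacted 6 min. Fe-xylenol orange detection, 30 min, absorbance ratio 573/405 nm.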
TsaE inh – qHTS Assay for Inhibitors of YjeE; tRNA threonylcarbamoyladenosine biosynthesis protein TsaE (Escherichia coli (strain …; purified YjeE enzyme, qHTS inhibition assay; Potency, µM; actives 0.05% (n = 71,000)
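Fluorescence polarization of a BODIPY Texas Red–ADP probe (2 uM) bound to purified YjeE (10 uM) was read after 15 min room-temperature incubation with compounds. Loss of polarization marks inhibitors; ADP serves as titrated control.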
BRCT PPI green – qHTS Assay for Inhibitors of BRCT-Phosphoprotein Interaction (Green Fluorophore) | BRCA1 BRCT-phosphopeptide binding, green fluorescence polarization | Breast cancer type 1 susceptibility protein (Homo sapiens), P38398 | Potency, µM (highest dose often 76.9 µM), for inactives: top-dose activity change, negative = inhibition, most hits filed as inhibitors | AID 875, 2007 | actives 0.05% (n = 75,000);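 also: potency is read from the fitted curve at half-maximal effect; plate controls were peptide without protein for full effect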
Target sequence (P38398 whole entry, looked up): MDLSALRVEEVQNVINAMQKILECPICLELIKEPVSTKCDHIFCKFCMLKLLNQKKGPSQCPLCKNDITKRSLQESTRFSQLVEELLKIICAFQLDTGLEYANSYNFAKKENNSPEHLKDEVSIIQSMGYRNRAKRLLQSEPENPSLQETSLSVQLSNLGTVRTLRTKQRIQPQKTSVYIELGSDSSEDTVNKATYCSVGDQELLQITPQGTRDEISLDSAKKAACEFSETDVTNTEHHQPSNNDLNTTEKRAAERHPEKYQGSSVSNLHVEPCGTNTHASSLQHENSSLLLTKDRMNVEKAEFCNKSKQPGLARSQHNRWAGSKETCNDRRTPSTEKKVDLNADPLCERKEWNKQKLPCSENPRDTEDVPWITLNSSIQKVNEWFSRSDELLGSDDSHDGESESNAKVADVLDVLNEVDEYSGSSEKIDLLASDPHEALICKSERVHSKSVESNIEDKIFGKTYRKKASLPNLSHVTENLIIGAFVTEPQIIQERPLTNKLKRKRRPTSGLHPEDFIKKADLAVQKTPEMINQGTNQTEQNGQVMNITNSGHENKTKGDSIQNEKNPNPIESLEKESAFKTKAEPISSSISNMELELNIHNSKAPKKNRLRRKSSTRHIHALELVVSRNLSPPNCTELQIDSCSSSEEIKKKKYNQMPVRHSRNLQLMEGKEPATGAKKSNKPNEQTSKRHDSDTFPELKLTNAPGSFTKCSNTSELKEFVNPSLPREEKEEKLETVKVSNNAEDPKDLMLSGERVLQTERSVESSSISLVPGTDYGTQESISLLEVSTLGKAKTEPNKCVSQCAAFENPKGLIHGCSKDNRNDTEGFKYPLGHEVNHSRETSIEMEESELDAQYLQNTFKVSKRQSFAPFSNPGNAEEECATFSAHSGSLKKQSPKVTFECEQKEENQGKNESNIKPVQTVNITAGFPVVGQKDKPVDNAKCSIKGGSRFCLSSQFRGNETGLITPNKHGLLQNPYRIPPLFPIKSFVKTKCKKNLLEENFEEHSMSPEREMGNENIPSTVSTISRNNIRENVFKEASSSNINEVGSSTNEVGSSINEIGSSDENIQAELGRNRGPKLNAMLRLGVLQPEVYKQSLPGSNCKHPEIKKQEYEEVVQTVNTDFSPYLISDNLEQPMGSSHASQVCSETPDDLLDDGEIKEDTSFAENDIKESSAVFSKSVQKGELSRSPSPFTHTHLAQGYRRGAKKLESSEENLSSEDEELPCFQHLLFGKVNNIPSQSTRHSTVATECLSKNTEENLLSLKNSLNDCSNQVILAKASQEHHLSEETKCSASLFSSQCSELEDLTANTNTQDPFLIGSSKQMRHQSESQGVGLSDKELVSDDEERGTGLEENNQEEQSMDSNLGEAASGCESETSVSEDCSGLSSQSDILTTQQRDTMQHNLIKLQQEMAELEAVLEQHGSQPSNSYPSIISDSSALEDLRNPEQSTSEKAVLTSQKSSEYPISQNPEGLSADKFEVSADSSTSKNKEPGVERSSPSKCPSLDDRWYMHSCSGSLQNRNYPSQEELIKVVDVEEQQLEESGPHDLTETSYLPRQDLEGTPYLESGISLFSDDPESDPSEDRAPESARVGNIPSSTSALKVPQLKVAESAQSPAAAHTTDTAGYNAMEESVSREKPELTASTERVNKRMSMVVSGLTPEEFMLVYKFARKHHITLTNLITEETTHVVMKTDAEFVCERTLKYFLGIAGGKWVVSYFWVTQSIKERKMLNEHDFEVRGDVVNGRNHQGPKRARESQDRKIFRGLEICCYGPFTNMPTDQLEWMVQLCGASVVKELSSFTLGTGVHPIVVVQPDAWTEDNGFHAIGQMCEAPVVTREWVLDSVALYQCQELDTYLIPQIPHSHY
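Compounds were incubated for 12 min at room temperature with a complex of 100 nM fluorescein-tagged pBACH1 decapeptide and 250 nM His-tagged BRCT protein. Buffer was phosphate pH 7.3 with EDTA, DTT and Tween 20. Disruption of binding lowers the polarization signal.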
DNA Pol III inh – qHTS Assay for Inhibitors of DNA Polymerase III Holoenzyme System | reconstituted DNA polymerase III holoenzyme replication, biochemical | Potency, µM (doses to about 57.1 µM), inactives show at the top dose activity change, negative = inhibition | actives 0.25% (n = 71,000) | AID 603, 2007; also: potency is read from the fitted curve at half-maximal effect; % is scaled to controls: 0 for no effect and ±100 for the full control effect
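Reconstituted *E. coli* holoenzyme (0.35 nM Pol III, 1 nM beta, 154 nM SSB, 2 nM primase) was preincubated with compound for 15 min at RT. Synthesis on 1.4 nM ssM13Gori ran 35 min, then was stopped with PicoGreen/EDTA and read as dsDNA fluorescence.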
BRCT inh red – qHTS Assay for Inhibitors of BRCT-Phosphoprotein Interaction (Red Fluorophore); BRCT-phosphopeptide binding, red fluorescence polarization; actives 0.03% (n = 75,000); Breast cancer type 1 susceptibility protein (Homo sapiens), P38398; AID 892, 2007; Potency, µM (doses to about 76.9 µM), without a hit: top-dose activity change, negative = inhibition, actives largely listed as inhibitors; also: % is scaled to controls: 0 for no effect and ±100 for the full control effect
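Rhodamine-labelled pBACH1 10-mer (100 nM) bound to BRCT domain (100 nM) at pH 7.3; compounds incubated 12 min room temperature, polarization read. Free peptide defines full inhibition; unlabelled decapeptide titrated as control.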
ERK AVP block – qHTS Assay for Inhibitors of the ERK Signaling Pathway using a Homogeneous Screening Assay; HEK293-V1b, vasopressin-stimulated pERK AlphaScreen; Potency, µM (series often up to 57.5 µM), without a hit: at the top dose activity, negative = inhibition, hits mostly inhibitors; actives 0.99% (n = 72,000); AID 995, 2007; also: potency is read from the fitted curve at half-maximal effect; % is scaled to controls: 0 for no effect and ±100 for the full control effect; nearly all actives have a fitted effect of over 55% in size
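Overnight-seeded V1b-HEK293 cells in 1% FBS got compound, then vasopressin (25 nM final, 5 min, 37C), then lysis buffer. AlphaScreen detection of phospho-ERK; activity normalized to basal and full-stimulation controls.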
Active calls of the source: *; i = inactive; ? = inconclusive; nt = no result shown; ! = repeats disagree; [ ] = another dose, or the depositor's remark. Calls follow the shape of the dose curve; as a rule, active = well fitted curve in the direction sought with a large enough effect; inconclusive = small, poorly fitted or top-dose-only effect, or another doubt; inactive = no such curve, though single readings can be large; an effect the other way counts as inactive or inconclusive.

SMILES | ALOX15 inhib | TsaE inh | BRCT PPI green | DNA Pol III inh | BRCT inh red | ERK AVP block
CC1(c2ccc3noc(-c4ccc(Cl)cc4)c3c2)OCCO1 | -6% | i | 2% | -5% | -1% | 16µM*
COCc1cc(C)nc2sc(C(=O)N3CCN(c4ccccc4)CC3)c(N)c12 | 6.3µM* | i | -2% | -6% | 0% | nt
Fc1ccc2[nH]c3c(N4CCN(c5ccccc5)CC4)ncnc3c2c1 | -2% | i | 0% | -4% | -2% | 10µM*
c1cc(CSc2ncnc3nc[nH]c23)ccn1 | 10%[11.4 µM] | i | 0%[15.4 µM] | -7%[11.4 µM] | -2%[15.4 µM] | 7%[11.5 µM]
C=CC(C1=CC(=O)C(OC)=CC1=O)c1ccc(OC)cc1 (centres undefined) | 7.9µM* | nt | -2% | nt | -2% | -4%
CCOC(=O)Cc1csc(NC(=O)c2c(-c3ccccc3)noc2C)n1 | -2%[11.4 µM] | i | -1% | 3%[11.4 µM] | 0% | -3%
COc1ccc(CNc2cc(-c3ccccc3Cl)ncn2)c(OC)c1 | -1% | i | -2% | 1% | -1% | 16µM*
COc1ccccc1CN1CC[C@@]2(CCCN(C(=O)c3cccc(F)c3)C2)C1 | 1% | i | -2% | -6% | 0% | -5%
Cc1cnc(-c2nnc(N(C)C(=O)c3cnccn3)s2)cn1 | 5% | i | -5% | -4% | 0% | -2%
c1cn(-c2ccnc(-c3ccc4c(c3)OCO4)n2)cn1 | 0% | i | -1% | 4% | -2% | 20µM*
COc1ccc(-c2nnc3ccc(SC)nn23)cc1 | -3% | i | 2% | -8% | -2% | 11%
COc1cccc(S(=O)(=O)Nc2ccc(C(=O)N3CCOCC3)cc2)c1 | 4% | i | -6% | 16% | 1% | 30%
COCC(=O)Nc1cccc(Br)c1 | -1% | i | -3% | 5% | -2% | 1%
OCC1OC(n2cnc3c(=S)nc[nH]c32)C(O)C1O (centres undefined) | -6% | nt | 1% | nt | 2% | 5%
CCOc1ccc(NC(=O)N(CCN(C)C)C(C)c2ccncc2)cc1 (centres undefined) | 3% | i | 0% | -5% | 1% | -11%
N#CC1=C2SCN(c3ccccc3)CN2C(=O)CC1c1ccccc1Cl (centres undefined) | ? | i | 0% | -5% | 2% | 6%
Cc1cc(C(=O)CSc2nc(N)cc(N)n2)c(C)n1CCc1ccc(F)cc1 | -22% | i | -2% | 1% | 0% | 13µM*
O=C1CC(N2CCN(C/C=C/c3ccccc3)CC2)C(=O)N1Cc1cccs1 (centres undefined) | -2% | i | 3% | 3% | 1% | -18%
CO[C@@H]1COC(=O)[C@H]2CCCN2C(=O)[C@@H](C)COC(=O)C/C=C\[C@H]1C | 4%[11.4 µM] | nt | -2%[15.4 µM] | nt | -1%[15.4 µM] | 24%[11.5 µM]
CN(C)C(=O)c1ccc(-c2nc(Nc3ccncc3)c3ccccc3n2)cc1 | -15% | i | 12% | -7% | -5% | -19%
CC(=O)NC(c1ccco1)c1ccc2cccnc2c1O (centres undefined) | 3% | i | -1% | -2% | 0% | 16µM*
CCN1C(=O)c2cccc3c(S(=O)(=O)Nc4ccccn4)ccc1c23 | 0% | i | -1% | -9% | 0% | -17%
COc1ccccc1CNc1ccnc(-c2ccccc2OC)n1 | 13µM* | i | -1% | -2% | 0% | -21%
O=C(OCC#CCSc1nnc(-c2ccc(Br)cc2)o1)c1ccco1 | 3.2µM* | i | 1% | 6% | 2% | 11%
COc1ccc(-c2cnnn2-c2ccc(NC(=O)c3ccco3)cc2)cc1OC | 0% | i | 1% | -2% | 0% | 16µM*
SMILES | ALOX15 inhib | TsaE inh | BRCT PPI green | DNA Pol III inh | BRCT inh red | ERK AVP block
CN(C)C(=O)c1ccc(-c2cc(-n3ccnc3)ncn2)cc1 | 25µM* | i | 0% | -6% | 0% | 0%
CN(N=O)C(=O)N[C@H]1C(O)C(O)C(CO)O[C@@H]1O (some centres undefined) | -13% | nt | -3%[3.08 µM] | nt | 0% | 2%
CCOc1ccc(-c2n[nH]c(C)c2Oc2ccc(OC)cc2)c(O)c1 | ? | i | 0% | -8% | -3% | 40µM*
CN(C)c1ccc(-c2nc(NCc3cccnc3)c3ccccc3n2)cc1 | 20µM* | i | 8% | -6% | -2% | 8%
CCOC(=O)N1CCC(NC(=O)C(CC(C)C)NC(=O)C2CCCCC2)CC1 (centres undefined) | 16µM* | i | 0% | -3% | 0% | 12%
N[C@@](CCc1ccccc1)(C(=O)O)c1ccccc1 | 4%[11.4 µM] | i | 4%[15.4 µM] | -1%[11.4 µM] | -1%[15.4 µM] | -6%[11.5 µM]
COc1ccccc1-c1cc(NCc2ccccc2)ncn1 | -22% | i | 0% | -14% | -2% | ?
CSCC[C@@H](C(=O)O)N1Cc2ccccc2C1=O | ? | i | -2% | -5% | 1% | nt
COc1ccc(-c2nn3c(-c4ccco4)nnc3s2)cc1OC | -14% | i | 7% | -9% | -10% | 25µM*
O=C(NCC1CCCO1)c1cc(-c2ccco2)nc2ccccc12 (centres undefined) | -26% | i | -3% | 32µM* | 0% | 4%
Cc1cc(O)c(-c2cc(O)c(C)cc2O)cc1O | 1.6µM* | i | 1%[15.4 µM] | -9%[11.4 µM] | -1%[15.4 µM] | -4%[11.5 µM]
O=C1C[C@@H](O)[C@@H](O)[C@H]2[C@@H]3C(=O)N(C4CCCCC4)C(=O)[C@@H]3CC[C@H]12 | 3%[11.4 µM] | nt | -1%[15.4 µM] | nt | 1%[15.4 µM] | 19%[11.5 µM]
CCOC(=O)C1=C(C)NC(=O)NC1C (centres undefined) | 5% | i | 0% | -9% | 2% | -9%
c1ccc2sc(SN3CCOCC3)nc2c1 | 2µM* | i | -1% | -4% | -1% | 7%
c1ccc(CN2CCN(CCCNc3ccc4nnc(-c5ccccc5)n4n3)CC2)cc1 | -17% | i | 9% | -4% | -5% | 40µM*
CC(=O)OCC1OC(C#Cc2ccccc2)C=CC1O (centres undefined) | 9%[11.4 µM] | nt | 0%[15.4 µM] | nt | 2%[15.4 µM] | 4%[11.5 µM]
O=C(Nc1ccc2c(c1)OCO2)N1CCN(C/C=C/c2ccccc2)CC1 | 32µM* | i | -2% | -6% | -1% | ?
C/C=C/OC(=O)NC(c1ccccc1)[C@]1(C(C)=O)CCOC1=O (some centres undefined) | 29%[11.4 µM] | nt | -3%[15.4 µM] | nt | 0%[15.4 µM] | 18%[11.5 µM]
O=C(O)CCSc1nc2ccccc2s1 | -1% | i | 0% | -4% | -1% | -10%
COc1cccc(CNc2ccc(N3CCCCC3)cc2)c1OC | 2µM* | i | -1% | -5% | 1% | 20µM*

Screening results from PubChem.
